In PubChem BioAssay (EPA / NIEHS) one finds outcome and AC50 data, which are given here for 4 compounds.

Activity calls are given as the source filed them. How the source made its calls: active means hit-call score of the fitted dose curve at least 0.9, where 1 is the maximum; inactive means score below 0.9.

Assay [1] concerns the target Bile acid receptor (Homo sapiens) (UniProt Q96RI1). Put plainly: ATG_IR1_CIS: Attagene CIS-FACTORIAL HepG2 Assay for human Nuclear Receptor Subfamily 1 Group H Member 4 (NR1H4), IR1 submotif (AID 2282946). As to conditions: IR1 reporter transcription, actives raise or lower the signal. The procedure, abridged:
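HepG2 cells transiently transfected with multiple cis-promoter-driven reporter units to measure endogenous transcription factor activity; 24 h exposure. Reporter mRNA read by RT-PCR, FAM labelling, HpaI digestion and capillary electrophoresis. Bidirectional fit versus DMSO.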

A short description of assay [2]: ATG_GRE_CIS: Attagene CIS-FACTORIAL HepG2 Assay for human Glucocorticoid Response Elements (GRE) (AID 2282947). To be noted: HepG2 GRE cis-reporter, Attagene multiplex mRNA; actives raise or lower the signal. The method, boiled down:
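Transiently transfected HepG2 cells carrying GRE cis-reporter units (endogenous TF activity) dosed 24 h; reporter mRNA quantified by RT-PCR, 6-FAM labelling, HpaI digestion and capillary electrophoresis. Bidirectional fit versus DMSO baseline.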

A short description of assay [3]: ATG_ISRE_CIS: Attagene CIS-FACTORIAL HepG2 Assay for human Interferon Regulatory Factor 1 (IRF1) binding to an Interferon-Stimulated Response Element (ISRE) (AID 2282948). To be noted: HepG2 ISRE cis-reporter (Attagene), mRNA transcription readout; actives raise or lower the signal. The procedure, abridged:
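Quantitation relies on labelled RT-PCR fragments separated by capillary electrophoresis. Human HepG2 cells bearing cis-promoter reporter constructs were treated 24 h; DMSO served as baseline for bidirectional fitting.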

Assay [4] in a line: ATG_M_32_CIS: Attagene CIS-FACTORIAL HepG2 Assay for M32 Transcription Factor (Internal Marker) (AID 2282949).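 Further: background control marker of the multiplexed CIS panel rather than a real target.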 To be noted: HepG2 Attagene cis-factorial M32 reporter, mRNA; actives raise or lower the signal. The procedure, abridged: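 Fluorescent capillary electrophoresis peaks of HpaI-digested, FAM-labelled RT-PCR reporter products give the signal. Source: transiently transfected human liver HepG2 cells, 24 h after chemical dosing; bidirectional fitting against DMSO.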

Assay [5] can be described thus: ATG_M_06_CIS: Attagene CIS-FACTORIAL HepG2 Assay for M06 Transcription Factor (Internal Marker) (AID 2282950). As to conditions: HepG2 Attagene CIS-FACTORIAL M06 internal marker reporter; actives raise or lower the signal. The method, boiled down:
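Internal background marker within multiplexed cis-reporter HepG2 system. Cells transiently transfected, dosed 24 h; reporter mRNA measured by RT-PCR, HpaI digestion and capillary electrophoresis. Bidirectional fit relative to DMSO.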

In assay [6] the target is Hypoxia-inducible factor 1-alpha (Homo sapiens) (UniProt Q16665). The experiment in a line: ATG_HIF1a_CIS: Attagene CIS-FACTORIAL HepG2 Assay for human Hypoxia Inducible Factor 1 (HIF1A) (AID 2282951). To be noted: HepG2 Attagene cis-factorial HIF1a reporter transcription; actives raise or lower the signal. The method, boiled down: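 HepG2 cells transiently transfected with multiple cis-regulated reporter transcription units measure endogenous transcription factor activity. After 24 h exposure, reporter mRNA is quantified by RT-PCR with 6-FAM labelling, HpaI digestion and capillary electrophoresis. Bidirectional fitting against DMSO.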

For assay [7], the target named is Hepatocyte nuclear factor 6 (Homo sapiens) (UniProt Q9UBC0). The experiment in a line: ATG_HNF6_CIS: Attagene CIS-FACTORIAL HepG2 Assay for human Hepatocyte Nuclear Factor 6 (HNF6) (AID 2282952). As to conditions: HepG2 Attagene cis-factorial HNF6 reporter transcription; actives raise or lower the signal. The method, boiled down: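 HepG2 cells transiently transfected with cis-element-driven multiplexed reporter units measuring endogenous transcription factor activity. After 24 h exposure, reporter mRNA quantified by RT-PCR, FAM-labelled fragments and capillary electrophoresis; bidirectional fitting versus DMSO.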

The target in assay [8] is Heat shock factor protein 1 (Homo sapiens) (UniProt Q00613). Put plainly: ATG_HSE_CIS: Attagene CIS-FACTORIAL HepG2 Assay for human Heat Shock Transcription Factor 1 (HSE) (AID 2282953). As to conditions: HepG2 HSE cis-reporter, Attagene RNA transcription; actives raise or lower the signal. The procedure, abridged:
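HepG2 cells transfected with cis-promoter reporter units sensing endogenous transcription factor activity; reporter mRNA quantified 24 h post-dose by RT-PCR and capillary electrophoresis of 6-FAM-labelled products. Bidirectional fitting against DMSO.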

Assay [9] in a line: ATG_MRE_CIS: Attagene CIS-FACTORIAL HepG2 Assay for human Metal Responsive Element (MRE) (AID 2282954). To be noted: HepG2 MRE cis-reporter transcription, Attagene multiplex; actives raise or lower the signal. The method, boiled down: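 HepG2 cells transiently transfected with cis-element-driven reporter units; mRNA measured 24 h after dosing. Reporter transcripts quantified by RT-PCR, FAM labelling, HpaI digestion and capillary electrophoresis; bidirectional fit versus DMSO.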

Assay [10] can be described thus: ATG_PBREM_CIS: Attagene CIS-FACTORIAL HepG2 Assay for human Phenobarbital-responsive Enhancer Module (PBREM) (AID 2282955). As to conditions: HepG2 PBREM cis-reporter, Attagene multiplexed transcription; actives raise or lower the signal. The method, boiled down: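 HepG2 cells transiently transfected with multiple cis-regulated reporter units measure endogenous transcription factor activity; 24 h compound exposure. Reporter mRNA quantified by RT-PCR, fluorescent labelling, HpaI digestion and capillary electrophoresis; bidirectional fit versus DMSO.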

Assay [11] deals with Paired box protein Pax-6 (Homo sapiens) (UniProt P26367). The experiment in a line: ATG_Pax6_CIS: Attagene CIS-FACTORIAL HepG2 Assay for human Paired Box 6 (PAX6) (AID 2282956). As to conditions: HepG2 CIS-FACTORIAL PAX6 reporter transcription, RNA readout; actives raise or lower the signal. The method, boiled down: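 After twenty-four hours of chemical exposure, transfected HepG2 cells are harvested for RNA. Cis-promoter reporter transcripts are amplified, fluorescently labelled and sized by capillary electrophoresis, with gain and loss of signal scored against DMSO.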

The nature of assay [12]: ATG_PXRE_CIS: Attagene CIS-FACTORIAL HepG2 Assay for human Pregnane X Receptor Element (PXRE) (AID 2282957). As to conditions: HepG2 Attagene CIS-FACTORIAL PXRE reporter, mRNA; actives raise or lower the signal. The method, boiled down:
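HepG2 cells transiently transfected with cis-element-driven multiplexed reporter units; after 24 h chemical exposure, reporter mRNA measured by RT-PCR, 6-FAM labelling, HpaI digestion and capillary electrophoresis. Bidirectional fitting relative to DMSO.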

A short description of assay [13]: ATG_PPRE_CIS: Attagene CIS-FACTORIAL HepG2 Assay for human Peroxisome Proliferator-activated Response Element (PPRE) (AID 2282958). As to conditions: HepG2 PPRE cis-element reporter, Attagene transcription factor profiling; actives raise or lower the signal. The procedure, abridged:
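HepG2 cells are transiently transfected with multiplexed cis-promoter reporter units to report endogenous PPAR activity. After 24 h dosing, reporter mRNA is read by RT-PCR and capillary electrophoresis. Fitting is bidirectional against DMSO.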

The nature of assay [14]: ATG_Sox_CIS: Attagene CIS-FACTORIAL HepG2 Assay for human SRY-box transcription factor (SOX) (AID 2282960). As to conditions: HepG2 Attagene cis-factorial SOX reporter, mRNA; actives raise or lower the signal. The method, boiled down:
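HepG2 cells transiently transfected with multiple cis-regulated reporter units, then dosed for 24 h. Reporter mRNA quantified by RT-PCR, fluorescent labelling, HpaI digestion and capillary electrophoresis; bidirectional fit versus DMSO.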

Assay [15] concerns the target Transcription factor Sp1 (Homo sapiens) (UniProt P08047). Put plainly: ATG_Sp1_CIS: Attagene CIS-FACTORIAL HepG2 Assay for human Specificity Protein 1 (Sp1) (AID 2282961). To be noted: HepG2 Sp1 cis-reporter transcription, actives raise or lower the signal. The method, boiled down:
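HepG2 cells transiently transfected with multiplexed cis-regulated reporter constructs, chemical exposure 24 h. Reporter mRNA quantified by RT-PCR with capillary electrophoresis; bidirectional fit relative to DMSO.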

A short description of assay [16]: ATG_SREBP_CIS: Attagene CIS-FACTORIAL HepG2 Assay for human Sterol Regulatory Element Binding (SREBP) (AID 2282962). As to conditions: HepG2 Attagene cis-factorial SREBP reporter, mRNA; actives raise or lower the signal. The method, boiled down:
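Twenty-four hours after chemical dosing of transfected HepG2 cultures, reporter RNA was converted to cDNA, amplified, end-labelled with 6-FAM and resolved by capillary electrophoresis. Responses were fitted relative to DMSO.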

Assay [17] has as its target Signal transducer and activator of transcription 3 (Homo sapiens) (UniProt P40763). The experiment in a line: ATG_STAT3_CIS: Attagene CIS-FACTORIAL HepG2 Assay for human Signal Transducer and Activator of Transcription 3 (STAT3) (AID 2282963). To be noted: HepG2, Attagene cis-factorial STAT3 reporter transcription; actives raise or lower the signal. The procedure, abridged: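 HepG2 cells transiently transfected with multiple cis-element-driven reporter units report endogenous transcription factor activity. After 24 h compound exposure, reporter mRNA is measured by RT-PCR, 6-FAM labelling, HpaI digestion and capillary electrophoresis. Fitted bidirectionally versus DMSO.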

The nature of assay [18]: ATG_TA_CIS: Attagene CIS-FACTORIAL HepG2 Assay for human TA Basal Promoter (AID 2282964). To be noted: HepG2 Attagene CIS-factorial TA basal promoter reporter; actives raise or lower the signal. The procedure, abridged:
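HepG2 cells transiently transfected with multiple reporter units under cis promoter elements, reporting endogenous transcription factor activity; this endpoint tracks the TA basal promoter as background control. Reporter mRNA after 24 h dosing measured by RT-PCR/capillary electrophoresis; bidirectional fits versus DMSO.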

Assay [19] is described as follows: ATG_TCF_b_cat_CIS: Attagene CIS-FACTORIAL HepG2 Assay for human T-Cell-Factor with beta-catenin (TCF/b-cat) (AID 2282965). To be noted: HepG2 TCF/beta-catenin cis-reporter transcription, actives raise or lower the signal. The procedure, abridged: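 HepG2, transient MRTU transfection, cis-element-driven reporters (endogenous TFs). 24 h compound exposure. Readout: reporter mRNA by RT-PCR + 6-FAM primer extension, HpaI digest, capillary electrophoresis. Gain/loss fit vs DMSO baseline.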

Assay [20] can be described thus: ATG_RORE_CIS: Attagene CIS-FACTORIAL HepG2 Assay for human RAR-related Orphan Receptor Element (RORE) (AID 2282959). As to conditions: HepG2 Attagene cis-factorial RORE reporter, mRNA; actives raise or lower the signal. The procedure, abridged: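 HepG2 cells carrying transiently transfected cis-regulated reporter units; RORE-driven reporter mRNA quantified 24 h post-dosing by RT-PCR, 6-FAM primer extension, HpaI digestion and capillary electrophoresis. Bidirectional fit versus DMSO.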

Chain of Transcription factor Sp1 (Homo sapiens) (P08047 whole entry, looked up): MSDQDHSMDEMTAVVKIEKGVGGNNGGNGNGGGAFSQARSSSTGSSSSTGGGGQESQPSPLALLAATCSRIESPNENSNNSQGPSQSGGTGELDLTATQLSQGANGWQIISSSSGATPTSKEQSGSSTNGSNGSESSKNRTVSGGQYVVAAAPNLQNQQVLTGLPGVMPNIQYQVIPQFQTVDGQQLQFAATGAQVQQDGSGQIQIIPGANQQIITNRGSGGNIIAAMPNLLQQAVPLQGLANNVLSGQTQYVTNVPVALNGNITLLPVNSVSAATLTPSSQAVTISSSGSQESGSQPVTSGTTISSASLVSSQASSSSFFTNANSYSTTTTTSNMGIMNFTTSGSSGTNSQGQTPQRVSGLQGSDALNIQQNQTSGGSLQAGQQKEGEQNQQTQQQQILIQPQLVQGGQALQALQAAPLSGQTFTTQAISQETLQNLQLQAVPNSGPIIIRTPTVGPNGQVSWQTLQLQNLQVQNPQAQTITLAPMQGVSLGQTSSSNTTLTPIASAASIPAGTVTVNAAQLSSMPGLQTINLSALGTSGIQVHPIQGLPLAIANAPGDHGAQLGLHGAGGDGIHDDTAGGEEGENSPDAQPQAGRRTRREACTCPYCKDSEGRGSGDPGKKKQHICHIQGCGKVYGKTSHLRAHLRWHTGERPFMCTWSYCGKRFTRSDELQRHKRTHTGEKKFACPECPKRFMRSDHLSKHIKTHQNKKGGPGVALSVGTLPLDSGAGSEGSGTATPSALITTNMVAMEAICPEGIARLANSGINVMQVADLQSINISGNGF
Chain of Hypoxia-inducible factor 1-alpha (Homo sapiens) (Q16665 whole entry, looked up): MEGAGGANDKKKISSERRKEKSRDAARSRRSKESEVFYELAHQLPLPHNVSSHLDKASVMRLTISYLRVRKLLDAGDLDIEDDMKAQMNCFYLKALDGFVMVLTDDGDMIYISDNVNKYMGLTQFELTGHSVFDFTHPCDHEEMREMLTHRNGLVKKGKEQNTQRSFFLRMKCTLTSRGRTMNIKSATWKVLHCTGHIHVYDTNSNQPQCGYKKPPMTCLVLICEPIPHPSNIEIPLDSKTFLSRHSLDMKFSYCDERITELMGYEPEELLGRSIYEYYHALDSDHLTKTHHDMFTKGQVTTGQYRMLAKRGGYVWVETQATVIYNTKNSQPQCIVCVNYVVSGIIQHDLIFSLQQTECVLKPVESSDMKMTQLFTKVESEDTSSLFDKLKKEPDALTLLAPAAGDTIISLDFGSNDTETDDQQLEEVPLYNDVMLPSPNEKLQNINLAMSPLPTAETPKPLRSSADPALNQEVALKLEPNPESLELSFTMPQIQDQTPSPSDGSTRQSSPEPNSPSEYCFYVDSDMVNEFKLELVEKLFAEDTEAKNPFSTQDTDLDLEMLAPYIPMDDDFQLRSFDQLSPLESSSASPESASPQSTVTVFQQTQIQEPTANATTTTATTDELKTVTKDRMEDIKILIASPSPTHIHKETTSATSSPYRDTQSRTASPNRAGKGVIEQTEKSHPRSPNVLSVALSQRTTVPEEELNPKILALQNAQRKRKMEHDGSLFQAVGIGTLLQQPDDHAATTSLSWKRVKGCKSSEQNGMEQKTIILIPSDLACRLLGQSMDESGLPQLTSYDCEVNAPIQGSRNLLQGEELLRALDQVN
Chain of Paired box protein Pax-6 (Homo sapiens) (P26367 whole entry, looked up): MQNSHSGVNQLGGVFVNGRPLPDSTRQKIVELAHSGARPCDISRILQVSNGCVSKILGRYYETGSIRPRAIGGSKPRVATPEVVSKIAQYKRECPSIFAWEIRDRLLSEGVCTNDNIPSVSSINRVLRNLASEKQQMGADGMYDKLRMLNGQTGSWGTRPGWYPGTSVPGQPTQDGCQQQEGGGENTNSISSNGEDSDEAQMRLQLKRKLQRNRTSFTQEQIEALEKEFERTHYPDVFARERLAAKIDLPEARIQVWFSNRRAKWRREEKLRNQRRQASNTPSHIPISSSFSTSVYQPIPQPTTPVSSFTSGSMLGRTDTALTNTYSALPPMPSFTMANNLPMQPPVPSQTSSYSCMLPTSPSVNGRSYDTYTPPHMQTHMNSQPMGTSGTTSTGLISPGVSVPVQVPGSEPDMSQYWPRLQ
Chain of Hepatocyte nuclear factor 6 (Homo sapiens) (Q9UBC0 whole entry, looked up, the tested form may be a part): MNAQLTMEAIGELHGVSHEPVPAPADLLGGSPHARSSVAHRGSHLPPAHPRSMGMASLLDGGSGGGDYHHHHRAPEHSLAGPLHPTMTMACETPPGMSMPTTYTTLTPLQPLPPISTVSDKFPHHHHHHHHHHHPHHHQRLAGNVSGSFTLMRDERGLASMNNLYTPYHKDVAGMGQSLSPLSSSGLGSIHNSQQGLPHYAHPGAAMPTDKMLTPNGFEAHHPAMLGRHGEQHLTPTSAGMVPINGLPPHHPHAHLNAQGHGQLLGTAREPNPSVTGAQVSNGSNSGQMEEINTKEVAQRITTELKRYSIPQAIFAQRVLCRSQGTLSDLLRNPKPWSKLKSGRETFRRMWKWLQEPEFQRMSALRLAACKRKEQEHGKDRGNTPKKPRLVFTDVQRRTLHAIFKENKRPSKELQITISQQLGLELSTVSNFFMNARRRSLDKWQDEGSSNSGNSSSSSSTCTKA
Chain of Heat shock factor protein 1 (Homo sapiens) (Q00613 whole entry, looked up): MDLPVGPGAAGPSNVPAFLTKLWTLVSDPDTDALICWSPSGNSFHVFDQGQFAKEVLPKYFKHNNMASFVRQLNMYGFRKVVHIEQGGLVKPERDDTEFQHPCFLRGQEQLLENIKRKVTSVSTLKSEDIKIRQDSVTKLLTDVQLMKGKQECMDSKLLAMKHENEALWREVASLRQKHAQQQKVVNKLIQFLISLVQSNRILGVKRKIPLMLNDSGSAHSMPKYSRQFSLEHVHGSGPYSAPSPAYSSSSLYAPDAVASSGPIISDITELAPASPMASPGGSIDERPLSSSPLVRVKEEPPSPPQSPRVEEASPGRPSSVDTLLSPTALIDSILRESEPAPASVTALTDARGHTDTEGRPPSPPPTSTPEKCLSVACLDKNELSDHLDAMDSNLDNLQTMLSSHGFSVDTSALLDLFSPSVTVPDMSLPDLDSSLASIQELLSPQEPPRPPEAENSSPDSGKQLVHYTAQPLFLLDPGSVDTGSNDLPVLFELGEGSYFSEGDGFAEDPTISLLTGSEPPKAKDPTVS
Chain of Bile acid receptor (Homo sapiens) (Q96RI1 whole entry, looked up): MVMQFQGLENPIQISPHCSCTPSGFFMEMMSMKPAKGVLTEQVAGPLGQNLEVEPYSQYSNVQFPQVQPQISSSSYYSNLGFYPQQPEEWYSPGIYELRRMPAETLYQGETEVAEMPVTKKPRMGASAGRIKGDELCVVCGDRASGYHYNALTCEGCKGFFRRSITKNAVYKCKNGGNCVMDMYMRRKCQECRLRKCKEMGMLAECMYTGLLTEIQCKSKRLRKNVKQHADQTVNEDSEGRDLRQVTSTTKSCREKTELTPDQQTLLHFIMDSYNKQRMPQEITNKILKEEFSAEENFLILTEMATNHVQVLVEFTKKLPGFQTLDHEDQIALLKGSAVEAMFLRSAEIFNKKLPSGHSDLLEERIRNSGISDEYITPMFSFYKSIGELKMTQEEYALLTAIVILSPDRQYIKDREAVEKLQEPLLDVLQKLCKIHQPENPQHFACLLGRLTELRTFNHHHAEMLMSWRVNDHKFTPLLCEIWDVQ
Chain of Signal transducer and activator of transcription 3 (Homo sapiens) (P40763 whole entry, looked up): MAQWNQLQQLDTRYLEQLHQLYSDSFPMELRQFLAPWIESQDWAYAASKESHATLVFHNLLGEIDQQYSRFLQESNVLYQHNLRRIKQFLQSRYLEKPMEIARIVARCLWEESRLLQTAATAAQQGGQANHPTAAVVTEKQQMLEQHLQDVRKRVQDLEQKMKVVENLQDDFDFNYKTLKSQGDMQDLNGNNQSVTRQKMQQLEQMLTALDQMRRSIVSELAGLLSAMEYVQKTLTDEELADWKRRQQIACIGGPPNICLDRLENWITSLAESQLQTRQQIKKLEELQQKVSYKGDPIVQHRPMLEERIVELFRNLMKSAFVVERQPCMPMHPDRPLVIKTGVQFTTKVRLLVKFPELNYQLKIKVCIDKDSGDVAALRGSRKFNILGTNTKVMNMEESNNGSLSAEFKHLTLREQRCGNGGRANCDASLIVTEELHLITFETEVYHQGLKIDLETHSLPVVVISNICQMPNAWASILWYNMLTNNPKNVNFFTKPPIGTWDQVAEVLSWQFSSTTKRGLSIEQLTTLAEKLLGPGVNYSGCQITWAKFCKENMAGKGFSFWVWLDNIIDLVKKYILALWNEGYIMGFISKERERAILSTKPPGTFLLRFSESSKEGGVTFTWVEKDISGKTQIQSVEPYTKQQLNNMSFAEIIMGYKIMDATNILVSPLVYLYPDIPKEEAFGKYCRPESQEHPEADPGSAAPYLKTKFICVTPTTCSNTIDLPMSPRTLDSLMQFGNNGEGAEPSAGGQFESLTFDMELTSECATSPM

As to `C=C[C@](C)(O)CC[C@@H]1[C@@]2(C)CCCC(C)(C)[C@@H]2CC[C@@]1(C)O`, the compound was classed as inactive in assay [1], in assay [2], in [3], in assay [4], in assay [5] and in [6]. Besides, the compound was classed as inactive in assay [7], in [8], in assay [9], in [10], in assay [11] and in [13]. Besides, the call in assay [14], in [15], in [16], in assay [17] and in assay [18] was inactive. Moreover, the AC50 – broadly, the concentration at which the activity in the assay is half-maximal – in assay [12] is 0.357 µM (active).

Turning to `CCCCCCCCc1ccc(Nc2ccc(CCCCCCCC)cc2)cc1`, the compound was called inactive in assay [1], in assay [2], in assay [3], in assay [4], in assay [5] and in assay [6]. Moreover, the result in assay [7], in [8], in [9], in assay [10], in assay [11] and in [14] was inactive. Also, the compound was classed as inactive in assay [15], in assay [16], in assay [18] and in assay [19]. For the same compound, the AC50 in assay [12] is 6.3 µM (active).

As for `O=CC1CC1`, the compound was called inactive in assay [1], in [2], in assay [3], in assay [4], in assay [5] and in assay [6]. The compound was classed as inactive in assay [7], in [8], in assay [9], in assay [10], in assay [11] and in assay [12]. For the same compound, the outcome in [13], in assay [20], in [14], in assay [15], in assay [16] and in assay [18] was inactive.

For the compound `CC(=O)CC(N)=O`, the compound was called inactive in assay [1], in assay [2], in assay [3], in [4], in [5] and in assay [6]. Besides, the call in [7], in assay [8], in [9], in assay [11], in [13] and in assay [20] was inactive. The result in [14], in assay [15] and in assay [17] was inactive. Besides, the AC50 in assay [12] is 0.0836 µM (active).
